The source of these data is PubChem BioAssay (EPA / NIEHS).

Calls of active or inactive are those of the source. Rule for the calls: active = hit-call score of the fitted dose curve at least 0.9, where 1 is the maximum; inactive = score below 0.9.

Read-out in this experiment: Forkhead box O1 (FOXO1), FOXO1 (gene 2308)
Nature of the experiment: LTEA_HepaRG_FOXO1: Life Technologies and Expression Analysis (LTEA) Assay for Forkhead box O1 (FOXO1) using HepaRG (AID 2283456). As to conditions: mRNA level, 48 h; actives raise or lower the signal. The method in brief:
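Differentiated human HepaRG cells in serum-free induction medium were exposed in duplicate for 48 h to eight half-log concentrations (top 100 uM, 0.5% DMSO). FOXO1 mRNA was measured by TaqMan qRT-PCR, normalised to ACTB, GAPDH and POLR2A, and fitted bidirectionally against DMSO.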
Consider `CCCCCCCCCC[N+](C)(C)[O-]`, for which the molecule was called inactive.

On to `CCOCCOCCO`, for which the outcome was inactive.

Take `O=C1CCCCC1`: the outcome was inactive.

Turning to `COC(=O)CCCC(=O)OC`, the outcome was inactive.

As to `Nc1nc(=S)c2[nH]cnc2[nH]1`, the outcome was inactive.

As for `Oc1ccc(O)cc1`, the call was inactive.

Turning to `CC(C)c1cccc(C(C)C)c1NC(=O)NS(=O)(=O)c1cc(C(C)(C)O)co1`, the molecule was classed as inactive.

Consider `CCCCCCCCCCCCCCOS(=O)(=O)O`, for which the molecule was called inactive.

Take `S=c1[nH]c2ccccc2s1`: the molecule was classed as inactive.

As to `NC1CCCCC1`, the call was inactive.

With `Cn1cnc2c1c(=O)[nH]c(=O)n2C`, the outcome was inactive.

`Cc1cc(SC2=C(O)C[C@@](CCc3ccc(N)cc3)(C(C)C)OC2=O)c(C(C)(C)C)cc1CO`: the outcome was inactive.

The AC50 is the concentration at which the activity in the assay is half-maximal. With `CN(C)CCCN1c2ccccc2Sc2ccc(Cl)cc21`, the AC50 was 79.2 µM (active).

Regarding `CC(=O)CC(c1ccccc1)c1c(O)c2ccccc2oc1=O` (stereo not given), the result was inactive.

`NC=O`: the result was inactive.

Take `CC(=O)S[C@H](C(=O)N[C@H]1Cc2ccccc2[C@H]2CCC[C@@H](C(=O)O)N2C1=O)C(C)C`: the call was inactive.

`COc1ccc(C(=O)Nc2nc3ccccc3c(NCc3ccccc3)c2C#N)cc1`: the molecule was called inactive.

For `CCCCC(CC)CO` (stereo not given), the molecule was classed as inactive.

For `CC(=O)OC1CC(C)OC(C)O1` (stereo not given), the call was inactive.

For `C=CCc1ccc(OC)c(OC)c1`, the molecule was classed as inactive.

In the case of `CCCCc1nc2cccnc2n1Cc1ccc(-c2ccccc2-c2nnn[nH]2)cc1`, the molecule was classed as inactive.

`C=CCCCCCCCCCCCC`: the molecule was called inactive.

Take `CCc1cc(C2=C(C(=O)O)N(c3ccccc3C(F)(F)F)S(=O)(=O)c3ccccc32)cc2c1OCO2`: the outcome was inactive.

As for `CCCCCCCCCCCCCCCCO`, the call was inactive.

In the case of `CCCC[C@H]1CN(CC2CCOCC2)C(=O)OC12CCN(C1(C)CCN(C(=O)c3c(C)ncnc3C)CC1)CC2`, the result was inactive.

`Nc1nc(Cl)nc2c1ncn2[C@H]1C[C@H](O)[C@@H](CO)O1`: the half-maximal activity concentration (AC50) was 1.65 µM (active).

As for `O=C1OC(c2ccc(O)cc2)(c2ccc(O)cc2)c2ccccc21`, the AC50 is 50 µM (active).

Take `CC(C)COC(=O)CCCCC(=O)OCC(C)C`: the molecule was called inactive.

Consider `O=C1c2c(O)cccc2Cc2cccc(O)c21`, for which the molecule was classed as inactive.

With `CS(=O)(=O)c1ccc([C@@H](C[C@H]2CCC(=O)C2)C(=O)Nc2cnccn2)cc1Cl`, the AC50 was 1.27 µM (active).
